Sampled rows, rich in hits. Any-hit rate of the full collection: about 2%.
Beta cell apopt: beta cell apoptosis inhibition. INS-1E cytokine-induced death, ATP luminescence, 48 h; percent of positive-control rescue, neutral wells zero. protection from apoptosis, % (concentration not given with the values). AID 435005. 300,000 tested, 0.8% active;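 active = Every replicate reaches about 75%, or at least half do and their mean reaches it too, limit read from the data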;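 note: higher means more ATP so stronger rescue from cytokine killing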
Jurkat NFkB inh: inhibitors of the PMA/ionomycin-induced NF-kB reporter in Jurkat cells; PMA/ionomycin-induced NF-kB luciferase reporter, luminescence; inhibition, % at 4 µM; 330,000 tested, 0.53% active; AID 435003; in the data active = inhibition above about 50%
Calb FLC: affects C. albicans growth with fluconazole | C. albicans CaCi-2 (fluconazole-resistant clinical isolate) + fluconazole, Alamar Blue growth, 48 h | growth inhibition, % (no concentration beside the values) | 300,000 tested, 0.57% active | AID 1979;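 active = growth inhibition above about 58% in most replicates, limit read from the data, passing the limit was not always enough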;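 note: all wells also contain fluconazole at 8 µg/ml as a sub-toxic cotreatment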
Shn3 inh set2: reduces Shn3 3'UTR luciferase signal in osteoblasts | Clone20 osteoblast Shn3 3'UTR firefly luciferase, 24 h | inhibition, % at 12.5 µM | 360,000 tested, 0.52% active | AID 588674;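 active = mean inhibition of at least 75% with every replicate also reaching 75%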
697 NFkB inh: lowers PMA/ionomycin-induced NF-kB signal in 697 B cells; 697 B-cell NF-kB luciferase reporter, 16 h; inhibition, % at 4 µM; 330,000 tested, 0.33% active; AID 435022; in the data active = inhibition above about 35%
A number is an active result; i = inactive; ? = inconclusive; nt = not tested or not shown.

SMILES | Beta cell apopt | Jurkat NFkB inh | Calb FLC | Shn3 inh set2 | 697 NFkB inh
CN(C)c1nc(-c2ccccc2)nc(-c2ccc(Cl)cc2)c1C#N | i | i | i | i | i
CCCCCCCSc1nc(N)cc(=O)[nH]1 | i | i | 103 | i | i
Cc1ccccc1NC1=C/C(=N\S(=O)(=O)c2ccc(C(=O)O)cc2)c2ccccc2C1=O | 107 | i | i | i | i
CCOc1ccc(OCCCC(=O)Nc2cc(Cl)ccc2-n2cncn2)cc1 | i | i | nt | i | i
O=C(COC(=O)Cc1ccc(Cl)cc1)Nc1c(F)cccc1F | i | i | i | i | i
CCCCN(CC)c1nc(-c2ccncc2)nc2ccccc12 | i | i | i | i | i
CCc1c(O)nc(SCC(=O)Nc2ccccc2)n(-c2ccccc2)c1=O | i | i | i | 95.8 | i
Cc1ccc(S(=O)(=O)N2C[C@@H]3[C@H]4CC[C@H](C4)[C@@H]3[C@@H](C)[C@@H]2c2ccn([Si](C(C)C)(C(C)C)C(C)C)c2)cc1 | nt | nt | nt | i | i
O=C(C[n+]1cc(-c2ccc(Cl)cc2)n2c1CCC2)N1c2ccccc2Sc2ccccc21 | i | i | 107 | i | i
COCOCCn1cc(CN2CCS(=O)(=O)N(Cc3ccc(-c4ccc(Cl)nc4)cc3)C(C)C2=O)nn1 (configuration not stated) | nt | nt | nt | i | nt
CCC(=O)OCC(=O)N=c1sccn1Cc1ccccc1Cl | i | i | i | i | i
CCOc1ccccc1N1CCN(CC(O)COC2CCCc3ccccc32)CC1 (configuration not stated) | i | i | 83 | i | i
O=C1c2ccccc2C(=O)C12OC2c1ccc(Cl)cc1Cl (configuration not stated) | i | nt | nt | 95 | nt
COc1ncnc2c1ncn2CCCNCc1ccccn1 | nt | nt | nt | i | nt
CCCc1nnc(NC(=S)Nc2ccccc2)s1 | i | i | 77.0 | i | i
O=C(c1ccc(Cl)cc1)C(CN1CCCCC1)c1ccccc1 (configuration not stated) | 91 | i | i | i | i
O=C1N=C(N2CCCCC2)SC1=C1CCCC1 | i | i | i | i | i
C#CCOCCOCCOCCNc1nc(N2CCN(C(=O)CCCCCCCCCCNC(=O)Cn3cc(CCCCCN)nn3)CC2)nc(N2CCN(C(=O)CCCCCCCCCCNC(=O)[C@H]([C@@H](C)CC)n3cc(CCCCCN)nn3)CC2)n1 | i | i | nt | i | i
O=C(C[n+]1cc(-c2ccc(Cl)c(Cl)c2)n2c1CCC2)N1c2ccccc2Sc2ccccc21 | i | i | 107 | i | i
Cc1cc(OCC(=O)N(C)Cc2ccccc2)ccc1Cl | 109.5 | i | i | i | i
COc1ccc(-c2nn(-c3ccccc3)cc2/C=N/N2C(=O)CSC2=S)cc1 | 106 | i | i | i | i
CCc1ccc(CN(C)C(=O)c2cc(COc3cccc4cnccc34)on2)cc1 | 78 | i | i | 86 | i
Cc1ccc(C2C(C=Nc3c(C)n(C)n(-c4ccccc4)c3=O)=C(c3ccccc3)Oc3ccccc32)cc1 (configuration not stated) | 80.2 | i | i | i | i
Cc1ccc2[nH]c(C)c(/C=C/c3cc[n+](C)cc3)c2c1 | i | i | 94 | i | i
CC(C)=CCC[C@](C)(O[C@@H]1O[C@H](CO[C@@H]2O[C@H](CO)[C@@H](O)[C@H](O)[C@H]2O)[C@@H](O)[C@H](O)[C@H]1O)C1CC[C@]2(C)C1C(=O)CC1[C@@]3(C)CC[C@H](O[C@H]4O[C@@H](CO)[C@H](O)[C@@H](O)[C@@H]4O)C(C)(C)C3CC[C@]12C (some centres not stated) | i | i | nt | i | i
SMILES | Beta cell apopt | Jurkat NFkB inh | Calb FLC | Shn3 inh set2 | 697 NFkB inh
CN(Cc1ccc(OC(F)F)cc1)C(=O)c1cccc(S(=O)(=O)N2CCN(Cc3ccccc3)CC2)c1 | nt | nt | nt | 89 | nt
Cc1nc2cc(-c3ccccc3)sc2c(=O)n1N | ? | i | i | i | i
Cc1ccc(-c2c[n+](Cc3ccc(Cl)c(Cl)c3)c3n2CCC3)cc1 | 89 | i | i | i | i
C=C1CC(COc2ccc3c(C)c(Cl)c(=O)oc3c2)(c2ccccc2)OC1=O (configuration not stated) | nt | nt | nt | 96 | nt
CN(C)c1ccc(/C=C/c2ccc3c4ccccc4ccc3[n+]2-c2ccccc2)cc1 | nt | nt | nt | 93 | nt
Oc1ccc(CN2CCN(c3ccccc3)CC2)c2cccnc12 | i | i | i | i | i
CC(=O)N1CCN(Cc2nc3cc(NC(=O)COc4cccc(C)c4)ccc3n2C)CC1 | i | i | i | i | i
COc1ccc(-n2c(CNc3ccc(C)cc3)nnc2SCC(=O)Nc2nc(-c3ccccc3)cs2)cc1 | 86 | i | i | i | i
O=C(CNC(=O)/C=C/c1ccco1)N=Nc1c(O)[nH]c2ccccc12 | i | i | i | i | i
Oc1c(C(Nc2nc3ccccc3s2)c2ccco2)ccc2cccnc12 (configuration not stated) | 103 | i | ? | i | i
CCOCCn1c(N2CCCC2)nc2c1c(=O)n(C)c(=O)n2C | i | i | i | i | i
CC(=O)c1cccc(NC(=O)C2Cc3c(-c4cccc(C(N)=O)c4)ccnc3O2)c1 (configuration not stated) | nt | nt | nt | i | nt
COC(=O)c1ccc(-c2nc(O)c(C)s2)cc1 | i | i | i | i | i
Oc1ccccc1-c1cc(-c2ccco2)[nH]n1 | i | i | i | i | i
CCCn1c(NC(=O)CN2C(=O)NC3(CCCCC3)C2=O)nc2ccccc21 | i | i | i | i | i
CCCC(=O)NC(c1cccc([N+](=O)[O-])c1)c1ccc2cccnc2c1O (configuration not stated) | nt | nt | nt | 87 | nt
CC1CCN(C(=O)Cn2c3ccccc3c3nc4n(c(=O)c32)CCS4)CC1 | i | i | 91 | i | i
CCOC(=O)CNC(=O)C1(NC(=O)CNC(=O)OCc2ccccc2)CCCC1 | nt | nt | nt | 91 | nt
c1ccc(CN2CCN(c3nc(-c4ccccn4)nc4ccccc34)CC2)cc1 | nt | i | i | i | i
CCCCCNC(=O)Cc1ccc(S(=O)(=O)N2CCOCC2)s1 | i | i | i | i | i
CCCCC(=O)NC(c1ccc(OC)c(OC)c1)c1c(O)ccc2ccccc12 (configuration not stated) | i | i | i | i | i
COc1ccc(C)cc1NC(=O)COC(=O)Cc1c[nH]c2ccccc12 | nt | nt | nt | i | nt
CCc1cc(SC#N)cc(C)c1NC(=O)CCl | 99 | i | i | i | i
COc1ccc(C2CCCCC2SCC(=O)O)cc1OC (configuration not stated) | nt | nt | nt | i | nt
CC[C@]1(c2ccccc2OC)ON(c2ccccc2C(F)(F)F)C1=O | 87 | i | nt | nt | i
CO/N=C(\Cn1ncc(NC2CCCCC2)c(Br)c1=O)c1ccc(Cl)cc1 | i | i | i | 88 | i
Cc1nc(C2CCC3C4CCC5=CC(=O)CC[C@]5(C)C4CC[C@]23C)cs1 (some centres not stated) | 101 | i | i | nt | i
CCCCN(C)C(=O)c1ccc(Nc2nc(C(N)Cc3ccc(C(F)(F)F)cc3)cs2)nc1 (configuration not stated) | nt | nt | nt | i | nt
COc1cc(C2C(C(=O)c3cc4ccccc4o3)=C(O)C(=O)N2c2cc(C)on2)cc(OC)c1OC (configuration not stated) | i | i | i | i | i
